Bioassay records deposited in PubChem BioAssay by several laboratories.
A selection: hits, their analogues and other compounds. The true share with any hit is near 6.7%.
GDH-TPI counter-1 = GDH-TPI coupled enzyme inhibition counter-screen; GDH-TPI coupled enzyme counterscreen, NADH absorbance; inhibition, % at 4.8 µM; 360,000 tested, 1.2% active; AID 588335; in the data active = inhibition above about 30%
BoNT F protease = BoNT F light chain protease inhibition | Multiplex microsphere protease cleavage assay, flow cytometry | inhibition, % at 10 µM | 360,000 tested, 0.22% active; in the data active = inhibition above about 35%, passing the limit was not always enough; inconclusive = no clear call, values can overlap the other calls
Anthrax LF inh2 = inhibitors of Bacillus anthracis lethal factor protease. multiplex microsphere protease cleavage assay, LF. AID 588501. 360,000 tested, 0.12% active. inhibition, % at 10 µM. P15917; in the data active = inhibition above about 30%; inconclusive = no clear call, values can overlap the other calls
FBA Mtb inh = inhibitors of M. tuberculosis fructose-bisphosphate aldolase; inhibition, % at 1 µM; P9WQA3; purified M. tuberculosis FBA, fluorescence read-out; 360,000 tested, 2.3% active
Target sequence (P9WQA3 whole entry, looked up): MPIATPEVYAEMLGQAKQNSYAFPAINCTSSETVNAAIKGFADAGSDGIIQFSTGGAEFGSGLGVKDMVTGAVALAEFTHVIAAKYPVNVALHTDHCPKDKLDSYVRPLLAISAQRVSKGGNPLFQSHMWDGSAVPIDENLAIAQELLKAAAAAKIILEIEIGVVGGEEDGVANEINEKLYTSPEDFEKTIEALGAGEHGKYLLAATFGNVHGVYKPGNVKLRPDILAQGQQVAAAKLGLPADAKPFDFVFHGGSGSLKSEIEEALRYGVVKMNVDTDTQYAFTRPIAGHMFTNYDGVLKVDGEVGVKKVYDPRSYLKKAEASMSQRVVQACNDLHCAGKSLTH
Autofluor counter = counter-screen for toxin protease inhibitors: compound fluorescence | compound autofluorescence counterscreen, microsphere flow cytometry; active compounds read high | fluorescence intensity (test concentration not listed) | 360,000 tested, 3.1% active | AID 624483; in the data active = fluorescence intensity above about 16000; inconclusive = no clear call, values can overlap the other calls
BoNT-A LC inh2 = inhibitors of Botulinum neurotoxin A light chain protease. AID 588499. inhibition, % at 10 µM. multiplex microsphere protease substrate cleavage, flow cytometry. 360,000 tested, 0.17% active; in the data active = inhibition above about 30%; inconclusive = no clear call, values can overlap the other calls
Mtb FBA confirm = Mtb FBA inhibition, confirmed. shares compounds with FBA Mtb inh. purified M. tuberculosis FBA, fluorescence read-out. inhibition, % at 1 µM. 5,600 tested, 78% active. AID 651616
GDH-TPI counter-2 = counter-screen for M. tuberculosis FBA inhibitors: GDH-TPI coupled enzyme inhibition; shares compounds with FBA Mtb inh; GDH-TPI coupled enzyme counterscreen, fluorescence; inhibition, % at 1 µM; 5,600 tested, 81% active; in the data active = inhibition above about 10%
Numbers stand for hits; - = inactive; ? = inconclusive; . = not tested or not shown; + = active, no number. Cut-off read from the data, not from the text of the source, unless noted: active = inhibition above about 27%; inactive = the rest.

SMILES	GDH-TPI counter-1	BoNT F protease	Anthrax LF inh2	FBA Mtb inh	Autofluor counter	BoNT-A LC inh2	Mtb FBA confirm	GDH-TPI counter-2
COc1ccc(/C=C/c2c(-c3cccc(C)c3)oc3ccc(N4CCOCC4)cc23)cc1	-	-	-	35	-	-	103	98
Cc1ccc(Oc2coc3cc(O)ccc3c2=O)cc1	-	-	-	40	-	-	53	57
Cc1ccc(CNS(=O)(=O)c2ccc3c(c2)CCN3C(=O)CCCC(=O)O)cc1	-	-	-	-	-	-	.	.
CCOC(=O)CNC(=O)c1cc2c(=O)[nH]c3ccc(C)cc3c2s1	-	-	-	32	-	-	118	97
CCOC(=O)Cc1c(C)nc2c(-c3cccc(Br)c3)c[nH]n2c1=O	-	-	-	41	-	-	-	21
COc1ccc(OC)c(/C=C/C(=O)Nc2cccc(S(=O)(=O)NC3=NCCCCC3)c2)c1	-	-	-	-	-	-	.	.
O=C(NN=C1CCCC1)c1cc(Cl)cc(Cl)c1O	-	-	-	41.4	-	-	70.4	61.0
COc1ccc(C(CNC(=O)c2cccc(NC(=O)c3cccs3)c2)N2CCCC2)cc1 (stereo unspecified)	-	-	-	-	-	-	.	.
O=C1C2C3C=CC(C3)C2C(=O)N1c1ccc2ccccc2n1 (stereo unspecified)	-	-	-	-	-	-	.	.
O=C(NCC(O)CO)c1ccc2[nH]c3ccccc3c2c1 (stereo unspecified)	-	-	-	63.4	-	-	135.0	107.5
Cn1c(=O)nc2n(Cc3ccccc3)c3ccccc3cc-2c1=O	-	-	-	85	-	-	72	52
COC(=O)c1ccc(C2C(C#N)=C(N)Oc3cc(O)ccc32)cc1 (stereo unspecified)	-	-	-	-	-	-	.	.
CC(CCc1ccccc1)NC(=O)c1ccc(F)cc1 (stereo unspecified)	-	-	-	-	-	-	.	.
COc1ccc(/C=N/NC(=O)c2nc(Cl)c(Cl)c(N)c2Cl)cc1COc1ccccc1F	-	-	-	-	-	-	.	.
FC(F)(F)c1nc2nncn2c2c1CCCCC2	-	-	-	35	-	-	133	117
Cc1cccn2c(=O)c3cc(C(=O)N4COCC4(C)C)sc3nc12	-	-	-	44	-	-	191	149
COc1ccc(/C=N/NC(=O)c2ccc(NC(C)=O)cc2)cc1COc1ccc(F)cc1F	-	-	-	29.9	-	-	74.8	58.8
Cc1cccc2nc3ccccc3cc12	-	?	-	32.9	-	-	49.5	33.5
CCCc1c(O)c2ccccc2[nH]c1=O	-	-	-	30	-	-	50	42
O=C(c1cc(-c2cccs2)nc2ccccc12)N1CCN(CCO)CC1	-	.	.	99	.	.	+	+
O=C(CN1C(=O)NC2(CCCCC2)C1=O)Nc1ccc(N2CCCCC2)cc1	-	-	-	-	-	-	.	.
CCc1ccc(NC(=O)c2ccc(S(=O)(=O)NCc3cccnc3)cc2)cc1	-	-	-	-	-	-	.	.
COCCCNC(=O)C[C@H]1C[C@H](C(=O)N2CCCCC2)[C@@]2(C)c3[nH]c4cc(-c5ccco5)ccc4c3CCN2C1=O	-	-	-	27.3	-	-	68.2	51.7
O=C(c1ccccc1F)N1CCC(N2CCCCCC2)CC1	-	-	-	-	-	-	.	.
Cc1ccc(S(=O)(=O)Nc2ccc3c(c2)nc(CCN2CCCC2)n3C)cc1	-	-	-	-	-	-	.	.
SMILES	GDH-TPI counter-1	BoNT F protease	Anthrax LF inh2	FBA Mtb inh	Autofluor counter	BoNT-A LC inh2	Mtb FBA confirm	GDH-TPI counter-2
O=C(NN=Cc1cc(Br)c(O)c(Br)c1)c1ccccc1NS(=O)(=O)c1cccs1	48	-	-	79	-	-	165	135
O=S(=O)(c1ccccc1)c1nc(-c2ccc(F)cc2)oc1NCC1CCCO1 (stereo unspecified)	-	-	-	-	-	-	.	.
CCN(CC)S(=O)(=O)c1ccc(-c2cn3cc(Cl)ccc3n2)cc1	-	-	-	31	-	-	.	+
CC(C)n1ncc2c(C(=O)NCc3cccnc3)cc(C3CC3)nc21	-	?	?	54	?	-	+	+
Cc1ccc(CNC(=O)c2ccccc2NS(C)(=O)=O)cc1	-	-	-	37.8	-	-	+	+
Cc1ccc(C2C=C(c3ccccc3)Nc3ncnn32)cc1 (stereo unspecified)	-	-	-	30.1	-	-	38.3	26.1
Fc1ccc(NC(=S)Nc2cccc3ccccc23)cc1F	-	-	-	49	-	-	-	17
COc1ccc(C(C(=O)NCC2CCCO2)N(C(=O)c2snc(C(N)=O)c2N)c2ccccc2C)cc1OC (stereo unspecified)	-	-	-	50	-	-	168	+
Cc1c(NC(=O)/C(=C/c2cccs2)c2cccs2)c(=O)n(-c2ccccc2)n1C	-	-	-	-	-	-	.	.
COC(=O)c1cnn2c3c(c(C)nc12)CCCC3	-	-	-	74	-	-	130	107
CCOC(=O)Cn1c(C(F)(F)F)nc2nc(Cl)c(Cl)nc21	-	-	-	55	-	-	102	62
Cc1ccnc(NC(=O)c2cc3ccccc3o2)c1	-	-	-	-	-	-	.	.
O=C(NN1CCOCC1)c1cc(-c2cccs2)nc2ccccc12	-	-	-	51	-	-	36	21
O=C(NCC1CCCO1)C1c2ccccc2C(=O)N1C1CCCCCC1 (stereo unspecified)	-	-	-	41	-	-	112	97
CCN1CCN(c2ccc(S(=O)(=O)N3CCCCC3)cc2NC(=O)/C=C/c2cc(OC)ccc2OC)CC1	-	-	-	-	-	-	.	.
O=c1ccn([C@@H]2O[C@H](CNCc3ccc(-c4cc(C(F)(F)F)ccc4Cl)o3)[C@@H](O)[C@H]2O)c(=O)[nH]1	-	-	-	-	-	-	.	.
COc1ccc(C2C(C(=O)OCC(=O)N3CCCCC3)CCC(=O)N2c2ccc(OC)cc2)cc1 (stereo unspecified)	-	-	-	-	-	-	.	.
COc1cc(CN2CC(=O)N(c3ccccc3Cl)C2=S)cc(OC)c1OC	-	-	-	-	-	-	.	.
CCC(C)N1CCCC1C(=O)Nc1c(C)cc(C)cc1C (stereo unspecified)	-	-	-	-	-	-	.	.
C=CCn1c(SCC(=O)NC2CCCCC2)nnc1-c1sc(N)nc1C	-	-	-	30	-	-	114	96
O=C(Nc1ccc(C(=O)O)cc1)/C(=C\c1ccc2c(c1)OCO2)NC(=O)c1ccc(Br)cc1	-	-	-	-	-	-	.	.
CCCCOc1ccc(/C=N/NC(=S)Nc2cccc(C)c2C)cc1	-	-	-	-	-	-	.	.
O=C(COc1nnc2ccccn12)N1CCN(S(=O)(=O)c2ccccc2)CC1	-	-	-	35	-	-	-	-
CC(=NNC(=O)c1ccncc1)c1ccccc1O	-	-	-	-	-	-	.	.
COC(=O)C1=CN(Cc2ccc(C)cc2)C=C(C(=O)OC)C1c1cc(OC)c(OC)c(OC)c1	-	-	-	32.7	-	-	91.4	73.0
